# How the values were obtained:
# Conditions in all cases: concentration: 1 μM,replicates: in singlicate; n = 1
# [1] = system: TESK1
# [2] = system: TGFBR1
# [3] = system: TGFBR2
# [4] = system: TIE1
# [5] = system: T1, TIE2
# T1 construct: gene TEK
# [6] = system: TLK1
# [7] = system: TLK2
# [8] = system: TNIK
# [9] = system: TNK1
# [10] = system: TNK2
# [11] = system: TNNI3K
# [12] = system: T2, TRKA
# T2 construct: gene NTRK1
# [13] = system: TRKB
# [14] = system: T3, TRKC
# T3 construct: gene NTRK3
# [15] = system: TRPM6
# [16] = system: TSSK1B
# [17] = system: TSSK3
# [18] = system: TTK
# [19] = system: TXK
# [20] = system: TYK2(JH1domain-catalytic)
# 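Note: KINOMEscan kinase panel screen.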
compound,measurement,setting,value
C[C@@H](Oc1cc(-n2cnc3ccc(-c4ccncc4)cc32)sc1C(N)=O)c1ccccc1Cl [GSK483724],%Inh,[1],37%
same,%Inh,[2],0%
same,%Inh,[3],0%
same,%Inh,[4],41%
same,%Inh,[5],0%
same,%Inh,[6],0%
same,%Inh,[7],0%
same,%Inh,[8],9%
same,%Inh,[9],0%
same,%Inh,[10],25%
same,%Inh,[11],6%
same,%Inh,[12],57%
same,%Inh,[13],7%
same,%Inh,[14],18%
same,%Inh,[15],34%
same,%Inh,[16],29%
same,%Inh,[17],17%
same,%Inh,[18],34%
same,%Inh,[19],11%
same,%Inh,[20],18%
Cc1nnc(-c2ccc3occ(-c4ccc(S(C)=O)cc4)c3n2)o1 (stereo not shown),%Inh,[1],0%
same,%Inh,[2],0%
same,%Inh,[3],0%
same,%Inh,[4],0%
same,%Inh,[5],0%
same,%Inh,[6],3%
same,%Inh,[7],0%
same,%Inh,[8],1%
same,%Inh,[9],0%
same,%Inh,[10],0%
same,%Inh,[11],0%
same,%Inh,[12],0%
same,%Inh,[13],0%
same,%Inh,[14],0%
same,%Inh,[15],0%
same,%Inh,[16],0%
same,%Inh,[17],0%
same,%Inh,[18],8%
same,%Inh,[19],0%
same,%Inh,[20],0%
C[C@@H]1CCN(C(=O)N2CCCC2)C[C@@H]1N(C)c1ncnc2[nH]ccc12,%Inh,[1],16%
same,%Inh,[2],0%
same,%Inh,[3],0%
same,%Inh,[4],22%
same,%Inh,[5],10%
same,%Inh,[6],12%
same,%Inh,[7],0%
same,%Inh,[8],14%
same,%Inh,[9],69%
same,%Inh,[10],0%
same,%Inh,[11],18%
same,%Inh,[12],85%
same,%Inh,[13],55%
same,%Inh,[14],26%
same,%Inh,[15],4%
same,%Inh,[16],5%
same,%Inh,[17],4%
same,%Inh,[18],89%
same,%Inh,[19],4%
same,%Inh,[20],100%
Cn1ccc2ncnc(Oc3ccc(NC(=O)Nc4cccc(C(F)(F)F)c4)c(F)c3)c21,%Inh,[1],11%
same,%Inh,[2],0%
same,%Inh,[3],19%
same,%Inh,[4],96.7%
same,%Inh,[5],92.8%
same,%Inh,[6],0%
same,%Inh,[7],2%
same,%Inh,[8],0%
same,%Inh,[9],17%
same,%Inh,[10],0%
same,%Inh,[11],82%
same,%Inh,[12],100%
same,%Inh,[13],88%
same,%Inh,[14],96.4%
same,%Inh,[15],0%
same,%Inh,[16],0%
same,%Inh,[17],0%
same,%Inh,[18],18%
same,%Inh,[19],0%
same,%Inh,[20],0%
Cc1ccc(C(=O)Nc2ccc(Oc3ccc4nc(NC(=O)C5CC5)cn4c3)c(F)c2)c(=O)n1-c1ccccc1,%Inh,[1],30%
same,%Inh,[2],16%
same,%Inh,[3],0%
same,%Inh,[4],95%
same,%Inh,[5],99.4%
same,%Inh,[6],0%
same,%Inh,[7],0%
same,%Inh,[8],18%
same,%Inh,[9],64%
same,%Inh,[10],0%
same,%Inh,[11],24%
same,%Inh,[12],100%
same,%Inh,[13],99.9%
same,%Inh,[14],99%
same,%Inh,[15],0%
same,%Inh,[16],12%
same,%Inh,[17],0%
same,%Inh,[18],17%
same,%Inh,[19],76%
same,%Inh,[20],20%
CNC(=O)c1ccccc1Nc1nc(Nc2cccc(CS(C)(=O)=O)c2)ncc1C.O=CO [GSK1520489],%Inh,[1],64%
same,%Inh,[2],81%
same,%Inh,[3],37%
same,%Inh,[4],95%
same,%Inh,[5],95%
same,%Inh,[6],22%
same,%Inh,[7],0%
same,%Inh,[8],62%
same,%Inh,[9],100%
same,%Inh,[10],98.9%
same,%Inh,[11],66%
same,%Inh,[12],98%
same,%Inh,[13],91.1%
same,%Inh,[14],97.4%
same,%Inh,[15],78%
same,%Inh,[16],9%
same,%Inh,[17],0%
same,%Inh,[18],93.8%
same,%Inh,[19],99.7%
same,%Inh,[20],99.6%
C[C@@H](Oc1cc(-n2cnc3cc(-c4ccncc4)ccc32)sc1C(N)=O)c1ccccc1Cl [GSK479719],%Inh,[1],0%
same,%Inh,[2],1%
same,%Inh,[3],0%
same,%Inh,[4],84%
same,%Inh,[5],27%
same,%Inh,[6],0%
same,%Inh,[7],0%
same,%Inh,[8],11%
same,%Inh,[9],20%
same,%Inh,[10],37%
same,%Inh,[11],29%
same,%Inh,[12],66%
same,%Inh,[13],52%
same,%Inh,[14],50%
same,%Inh,[15],0%
same,%Inh,[16],34%
same,%Inh,[17],13%
same,%Inh,[18],2%
same,%Inh,[19],0%
same,%Inh,[20],25%
Cn1ccc2ncnc(Oc3ccc(NC(=O)Nc4ccnc(C(F)(F)F)c4)c(Cl)c3)c21,%Inh,[1],0%
same,%Inh,[2],0%
same,%Inh,[3],53%
same,%Inh,[4],76%
same,%Inh,[5],11%
same,%Inh,[6],6%
same,%Inh,[7],0%
same,%Inh,[8],0%
same,%Inh,[9],0%
same,%Inh,[10],0%
same,%Inh,[11],58%
same,%Inh,[12],5%
same,%Inh,[13],0%
same,%Inh,[14],27%
same,%Inh,[15],0%
same,%Inh,[16],0%
same,%Inh,[17],0%
same,%Inh,[18],0%
same,%Inh,[19],0%
same,%Inh,[20],0%
O=C(Nc1n[nH]c2cc(-c3ccco3)ccc12)C1CC1 [SB-737447],%Inh,[1],0%
same,%Inh,[2],6%
same,%Inh,[3],0%
same,%Inh,[4],17%
same,%Inh,[5],3%
same,%Inh,[6],20%
same,%Inh,[7],0%
same,%Inh,[8],65%
same,%Inh,[9],0%
same,%Inh,[10],0%
same,%Inh,[11],0%
same,%Inh,[12],57%
same,%Inh,[13],19%
same,%Inh,[14],32%
same,%Inh,[15],0%
same,%Inh,[16],0%
same,%Inh,[17],0%
same,%Inh,[18],18%
same,%Inh,[19],0%
same,%Inh,[20],21%
CC(=O)Nc1nc2cnc(Nc3cc(NC(=O)c4cccc(CC(C)(C)C#N)c4)ccc3C)nc2s1,%Inh,[1],0%
same,%Inh,[2],9%
same,%Inh,[3],0%
same,%Inh,[4],20%
same,%Inh,[5],2%
same,%Inh,[6],0%
same,%Inh,[7],0%
same,%Inh,[8],0%
same,%Inh,[9],7%
same,%Inh,[10],0%
same,%Inh,[11],57%
same,%Inh,[12],0%
same,%Inh,[13],0%
same,%Inh,[14],7%
same,%Inh,[15],2%
same,%Inh,[16],19%
same,%Inh,[17],1%
same,%Inh,[18],12%
same,%Inh,[19],1%
same,%Inh,[20],0%
CSc1nccc(-c2c(-c3ccc(F)cc3)ncn2CCCN2CCOCC2)n1.Cl [SB-217146],%Inh,[1],0%
same,%Inh,[2],0%
same,%Inh,[3],0%
same,%Inh,[4],0%
same,%Inh,[5],0%
same,%Inh,[6],0%
same,%Inh,[7],15%
same,%Inh,[8],0%
same,%Inh,[9],26%
same,%Inh,[10],0%
same,%Inh,[11],0%
same,%Inh,[12],0%
same,%Inh,[13],0%
same,%Inh,[14],0%
same,%Inh,[15],10%
same,%Inh,[16],0%
same,%Inh,[17],0%
same,%Inh,[18],0%
same,%Inh,[19],0%
same,%Inh,[20],13%
CCNCC(Cc1ccccc1)NC(=O)c1cc(Br)c(-c2ccnc3[nH]ccc23)s1.Cl.Cl (stereo not shown) [GSK1383280],%Inh,[1],24%
same,%Inh,[2],0%
same,%Inh,[3],0%
same,%Inh,[4],75%
same,%Inh,[5],0%
same,%Inh,[6],18%
same,%Inh,[7],16%
same,%Inh,[8],50%
same,%Inh,[9],0%
same,%Inh,[10],10%
same,%Inh,[11],11%
same,%Inh,[12],90%
same,%Inh,[13],77%
same,%Inh,[14],50%
same,%Inh,[15],8%
same,%Inh,[16],60%
same,%Inh,[17],13%
same,%Inh,[18],67%
same,%Inh,[19],0%
same,%Inh,[20],46%
COc1cc(Nc2nccc(N3CCC(NC(=O)c4cccc(C#N)c4)C3)n2)cc(OC)c1OC (stereo not shown) [GSK1379751],%Inh,[1],19%
same,%Inh,[2],4%
same,%Inh,[3],0%
same,%Inh,[4],32%
same,%Inh,[5],0%
same,%Inh,[6],4%
same,%Inh,[7],0%
same,%Inh,[8],0%
same,%Inh,[9],98.9%
same,%Inh,[10],10%
same,%Inh,[11],14%
same,%Inh,[12],60%
same,%Inh,[13],53%
same,%Inh,[14],64%
same,%Inh,[15],0%
same,%Inh,[16],10%
same,%Inh,[17],7%
same,%Inh,[18],0%
same,%Inh,[19],9%
same,%Inh,[20],72%
O=C(Nc1cccc(Oc2ccc3nccn3n2)c1)Nc1cccc(C(F)(F)F)c1,%Inh,[1],11%
same,%Inh,[2],4%
same,%Inh,[3],0%
same,%Inh,[4],75%
same,%Inh,[5],5%
same,%Inh,[6],14%
same,%Inh,[7],0%
same,%Inh,[8],51%
same,%Inh,[9],26%
same,%Inh,[10],0%
same,%Inh,[11],66%
same,%Inh,[12],76%
same,%Inh,[13],35%
same,%Inh,[14],55%
same,%Inh,[15],0%
same,%Inh,[16],13%
same,%Inh,[17],0%
same,%Inh,[18],0%
same,%Inh,[19],22%
same,%Inh,[20],9%

# Reference: article PMC5540273 (PLoS ONE, 2017)
